Measurements published in PubChem BioAssay (NCI).
About 83,000 compounds went through this panel and 20% of them were active in at least one assay; those are over-represented in the sample as a whole.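 Single-concentration screen, 48 h exposure, 96-well plates. Endpoint: percent growth. Below 10 = active.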 A number with no mark means an inactive call. Calls of active or inactive are those of the source.

System: HL-60(TB) leukemia
Assay: NCI-60 one-dose screen, 48 h (100 = growth as untreated, 0 = no growth, -100 = all killed)
Conditions: 10 µM unless noted

SMILES | growth
N#C/C(=C(/O)CCCO)c1nc2ccccc2c(=O)[nH]1 | 102%
O=c1[nH]c(=O)n(C2CC(O)C(CO)O2)cc1CO (stereo not given) | 107%
Cc1cc(=O)oc2cc(Oc3nc(Br)cn4c(Br)cnc34)ccc12 | 30.8%
O=C(O)c1ccc(-n2c(=O)c3ccccc3c3ccccc3c2=O)cc1 | 83.7%
CCNC(=O)N1CCc2c(Br)c3c(c(OC)c2C1Cc1ccc(OC)cc1)OCO3 (stereo not given) | 7.48% (active)
CC(=O)N1Cc2ccccc2C(C)Cc2cc(Cl)ccc21 (stereo not given) | 111%
CC(=O)OC1Oc2ccccc2-c2oc3nc(=N)n(C)c-3cc21 (stereo not given) | 94.4%
Nc1c(C(=O)Nc2ccnc3ccccc23)sc2nc3c(cc12)CN(Cc1ccccc1)CC3 | 32.7%
Cc1ccc(-c2nc(SCc3nc4cc(Cl)c(Cl)cc4[nH]3)[nH]c(=O)c2C#N)cc1 | 96.9%
COc1ccc(-c2nc(NCCO)[nH]c(=O)c2C#N)cc1 | 103%
CC(=O)ON=C1C=CC(=C(C#N)c2ccccc2)C=C1 | -10.5% (active)
Clc1ccc(-c2nc(-c3ccco3)cn3ccnc23)cc1 | 102%
COC(=O)/C=C1\SC(=Nc2ccc(F)cc2)N(CCc2c[nH]c3ccccc23)C1=O | 73.7%
CCCC[N+](C)(N)CCCC | 104%
COC(=O)Nc1nc2ccc(C(=O)c3ccc(F)cc3)cc2[nH]1 | -70.4% (active)
CCc1ccc(-c2nnc(COc3ccc(-c4nc5cc(Cl)c(Cl)cc5[nH]4)cc3OC)o2)cc1 | 105%
CCSCC1CC(O)(c2ccccc2)CC(c2ccc(F)cc2)O1 (stereo not given) | -31.9% (active)
COc1ccc(OC)c(/C=C/C(=O)N/N=C/c2ccc(Cl)cc2)c1 | 20.1%
C=CC(=O)N1CN(C(=O)C=C)CN(C(=O)C=C)C1 | 25.3%
O=C(Nc1ccc(-n2ccc3c(NC(=O)c4ccccc4)nccc32)cc1)c1cccc(C(F)(F)F)c1 | 16.8%

SMILES | growth
CSc1nc2ncnc(SC)c2[nH]1 | 118%
CSc1nc2ccc(C)cc2cc1/C=C1/C=C(c2ccccc2)NC1=O | 87.4%
C[N+](C)(C/C=C/c1ccccc1)Cc1ccccc1 | 92.6%
Cn1cc(-c2csc(-c3c[nH]c4ncccc34)n2)c2cc(Br)cnc21 | 87.6%
CN1CCN(c2ccc(-c3cnc4c(-c5csc6ccccc56)cnn4c3)cc2)CC1 | 9.53% (active)
CC(C)(C)OC(=O)CC(S(=O)(=O)c1ccccc1)S(=O)(=O)c1ccccc1 | 76.2%
COC(=O)c1c(C(=O)OC)c2ccc3c4ncccc4ccc3n2c1C(=O)c1ccc(C)cc1 | 91.8%
CN1C(=O)N(C)C2NC(N/N=C/c3ccccc3)=NC21 (stereo not given) | 99.6%
COc1ccc(/C=C2\CCCC3=C2N=C2SC=NN2C3c2ccc(OC)c(OC)c2)cc1OC (stereo not given) | 15%
N#CCCc1c[nH]c2ccccc12 | 99.3%
Cn1c2c(c(=O)[nH]c1=O)NC1=C(C(=O)c3ccccc31)C1(C=C(O)c3ccccc31)N2 (stereo not given) | 109%
COC(=O)CCC1=C(CC(=O)OC)C(C)=N/C1=C\c1[nH]c(-c2ccc[nH]2)cc1OC | 44.2%
CC1=CC2OC34COC3CC(OC(=O)C(F)(F)F)C4(C)C2(C)CC1 (stereo not given) | 114%
CCN(CC)CCCC(C)Nc1c(C)cnc2cc(Cl)c(C)cc12 (stereo not given) | 65.9%
CC(C)NC(=O)OCc1c(COC(=O)NC(C)C)c(-c2ccc(Cl)cc2)n2c1CCC2 | 43.9%
O=C(O)c1cccc(CN2CCN(c3cc4c(cc3F)c(=O)c(C(=O)O)cn4C3CC3)CC2)c1O | 99.4%
COc1cccc2c1n([O-])c1cccc(OC)c1[n+]2=O | 10.3%
COc1cccc(-c2nnc(N)o2)c1 | 74.9%
COc1cc2cc(Oc3ccc(NC(=O)c4ccc(Cl)c(C(F)(F)F)c4)cc3)c(C)nc2cc1OC | 17.4%
O=C1c2cccc3cccc(c23)C(=O)N1CCCCCCCCCCN1C(=O)c2cccc3cccc(c23)C1=O | 99.6%
